# BAZ2B block: blocks human BAZ2B; 4.4% of 360,000 active; Potency, µM (highest dose often 114 µM), inactives show at the highest dose activity change, negative = inhibition, most hits filed as inhibitors; AlphaScreen BAZ2B-H3K14Ac peptide displacement; Q9UIF8; further: potency means the concentration at half of the fitted maximal effect; on the % scale 0 is the no-effect control and ±100 the full control effect; nearly all actives have a fitted effect of over 60% in size
#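 BAZ2B 50 nM plus b-H3(5-23)K14Ac 50 nM, PBS pH 7.4/0.01% Tween-20, 30 min RT; compound added (max 110 uM), 30 min RT; streptavidin donor/Ni-chelate acceptor beads 10 ug/mL final, 20 min dark; AlphaScreen read.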
# JMJD2A Tudor inh: JMJD2A Tudor domain (human) inhibition; O75164; AlphaScreen JMJD2A-Tudor / H3K4me3 peptide binding; Potency, µM (titrated, usually from 114 µM), without a hit: at the top dose activity change, negative = inhibition, actives largely listed as inhibitors; 4.4% of 390,000 active; AID 504339; further: potency means the concentration at half of the fitted maximal effect; on the % scale 0 is the no-effect control and ±100 the full control effect; nearly all actives have a fitted effect of over 50% in size
# HP1b chromo inh: blocks HP1-beta chromodomain binding to methylated histone tails. P83916. AID 540317. AlphaScreen HP1-beta / biotin-H3K9me3 peptide binding. Potency, µM (doses to about 114 µM), without a hit: at the highest dose activity change, negative = inhibition, actives largely listed as inhibitors. 0.56% of 390,000 active; further: potency means the concentration at half of the fitted maximal effect; nearly all actives have a fitted effect of over 70% in size
#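 HP1-beta protein (50 nM final) preincubated 30 min at room temperature with biotinylated H3(1-18)K9me3 peptide (50 nM) in PBS pH 7.4, 0.01% Tween-20, then compound added for 30 min. AlphaScreen streptavidin donor/nickel chelate acceptor beads (10 ug/mL final), 30 min dark, luminescence read.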
# Six1-Eya2 blk: Six1/Eya2 interaction inhibition; AlphaScreen GST-Six1/His-Eya2 binding, biochemical; stronger effect = lower value; activity change, % (no concentration beside the values); 0.56% of 360,000 active; AID 651725; in the data active means activity change below about -65%; inconclusive means mostly about -30% to -63%; further: on the % scale 0 is the no-effect control and ±100 the full control effect
#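 GST-Six1 + His-Eya2 (5X stock: 250/500 nM); Tris pH 8.0, 300 mM NaCl, 0.05% BSA, 0.02% Tween 20; GSH donor/Ni acceptor beads; 1 h 37 °C dark; AlphaScreen readout.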
# G9a inh: inhibitors of human histone lysine methyltransferase G9a. Q96KQ7. G9a H3K9 monomethylation, AlphaScreen, 2 h. Potency, µM (highest dose often 102 µM), for the others: at the highest dose activity, negative = inhibition, most hits filed as inhibitors. 8.8% of 350,000 active. AID 504332; further: potency means the concentration at half of the fitted maximal effect; on the % scale 0 is the no-effect control and ±100 the full control effect; nearly all actives have a fitted effect of over 75% in size
#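 Signal arises when biotinylated H3K9 peptide, once monomethylated, bridges streptavidin donor and antibody-captured acceptor beads. Enzyme at 20 nM was preincubated 15 min with test compounds; peptide 500 nM and SAM 20 uM then reacted for 2 h.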
# CtBP-E1A inh: blocks the CtBP interaction with E1A. activity change, % (no concentration beside the values). AID 651724. 0.49% of 340,000 active. AlphaScreen GST-E1A/His-CtBP binding, 1536-well; stronger effect = lower value; in the data active means activity change below about -65%; inconclusive means mostly about -30% to -63%; further: on the % scale 0 is the no-effect control and ±100 the full control effect
#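 GST-E1A and His-tagged CtBP (125 nM each as 5X stock) were preincubated with pin-transferred compound for 2 h at 37 °C in the dark, then glutathione donor and nickel acceptor beads were added for 1 h before AlphaScreen reading.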
# * hit, by the source's call; ? = inconclusive; . = not tested or not shown; ! = not confirmed by another sample; [ ] = dose if it differs, or a comment. Only some compounds are listed: those with a hit (about 10% of all), similar ones and a draw of the others. Unless noted, the call rests on the fitted dose curve; in most records, active means well fitted inhibition curve with a large enough effect; inconclusive means small, poorly fitted or top-dose-only effect; inactive means no such curve, though single readings can be large or run the other way.
SMILES,BAZ2B block,JMJD2A Tudor inh,HP1b chromo inh,Six1-Eya2 blk,G9a inh,CtBP-E1A inh
O=[S+]([O-])(c1c(F)cccc1F)N1CCN([S+](=O)([O-])c2csc3ccccc23)CC1,.,-16%,.,.,.,.
O=CN1CCCN(C(=O)CC2C(=O)NCCN2Cc2cccc(Oc3ccccc3)c2)CC1 (centres undefined),-36%,-17%,47%,-4,45µM*,-9
N#CCc1ccc(Oc2ncc(C(F)(F)F)cc2Cl)cc1,33%,0%,-7%,-12,48%,-17
COc1ccc(C(=O)Nc2cc(OC)cc3cccnc23)cc1,-7%,5%,52%,16,6%[2.33 µM],.
Cc1ccc(NC(=O)CCCN2C(=O)COc3ccc(C)cc32)c(C)c1,-32%,-12%,28%,.,1%[59 µM],.
COC1(C(F)(F)F)NC(=O)N(c2ccc(F)cc2)C1=O (centres undefined),-21%,-15%,12%,.,4%[59 µM],.
Cc1nc(-c2cn[nH]c2)c2cc(C)oc2n1,-3%,-19%,53%,-18,-7%,-21
O=C(NCCC1=CCCCC1)c1ccc2c(c1)ncn2-c1ccc(F)c(F)c1,-3%,-17%,-14%,.,-1%[59 µM],.
COc1cccc(C2/C(=C(/O)c3cnn(-c4ccccc4)c3C)C(=O)C(=O)N2CCN(C)C)c1OC (centres undefined),?,-15%[57.1 µM],21%,4,14µM*,8
CCOC(=O)c1c(N2C(=O)C=CC2=O)sc(C)c1C,?,20µM*,?,-13,?,-12
Cc1ccc(NC(=O)N2CC3CCCN3c3ccccc32)c(C)c1 (centres undefined),7%,50µM*,?,.,-4%[59 µM],.
O=C1C2CC=C(Cl)CC2C(=O)N1c1ncn[nH]1 (centres undefined),56µM*,89µM*,39%,-10,?,-9
CCOc1ccccc1CNC(=O)c1ccc(Cn2c(=O)c3cccn3c3cccnc32)cc1,-16%,-15%,19%,.,-9%[59 µM],.
Cc1cc(NC(=O)CSc2nnc(-c3ccco3)n2C)no1,8%,-18%,30%,8,21%[12.7 µM],.
CCOc1cc(N2CCOCC2)c(OCC)cc1NC(=O)COc1cccc(CC)c1,?,?,-2%,-27,?,.
FC(F)(F)c1ccccc1-c1ccc2ncnc(NCc3cccnc3)c2c1,.,.,.,.,-45%[0.501 µM],.
CCCCOC(=O)c1ccc(NC(=O)c2ccc3c(c2)CCCN3S(C)(=O)=O)cc1,-11%,-15%,14%,.,-3%[59 µM],.
CCN(CC)[C@@H](C)CN1c2ccccc2Sc2ccccc21,.,.,.,.,8.9µM*,.
CC1CCN(S(=O)(=O)c2ccc(Cl)cc2)CC1,48%,-4%,33%,12,13%[59 µM],12
O=C(CSc1cn(CC(=O)N2CCCCC2)c2ccccc12)NCC1CCCO1 (centres undefined),-16%,50µM*,-22%,0,-37%,-2
O=C(O)CSc1cccc[n+]1[O-],-23%,-18%,6%,5,?,2
Cc1ccc(C)c(NNC(N)=S)c1,-16%,-27%,6%,-12,35µM*,0
O=C(CCN1CCOCC1)c1ccc2c(c1)OCCO2,3%,-11%,27%,-1,8.9µM*,-1
Cc1ccc(NC(=O)CN2C(=O)S/C(=C\c3ccc(-c4cccc(C(=O)O)c4C)o3)C2=O)cc1C,16µM*,18µM*,35µM*,-3,18µM*,0
CCCCNC(=S)Nc1ccc2nc(N3CCN(CC)CC3)cc(C)c2c1,?,?,12%,11,?,-8
SMILES,BAZ2B block,JMJD2A Tudor inh,HP1b chromo inh,Six1-Eya2 blk,G9a inh,CtBP-E1A inh
CC1=NCCN1S(=O)(=O)c1cc([N+](=O)[O-])ccc1Cl,-14%,-1%,-16%,3,45µM*,14
CC(=O)c1ccc(NC(=S)NNC(=O)NC2CCCCC2)cc1,?,-28%,-16%,1,8.9µM*,-1
C=CCn1c(=N)n(CC(=O)c2ccc(Cl)cc2)c2ccccc21,2%,0%,44%,8,-4%,36
COc1cccc(NC(=O)Cn2c(=O)n(-c3ccccc3)c(=O)c3ccc(C(=O)NCc4ccc5c(c4)OCO5)cc32)c1,.,-27%,6%,.,5%[59 µM],.
Oc1ccc(/C=N/N2CCN(Cc3ccccc3)CC2)cc1,-11%,-26%,2%,0,-3%[0.501 µM],.
Cc1ccc(Cn2c(CO)cnc2SCC(=O)Nc2ccc(C)c(Cl)c2)cc1,?,-20%,-22%[57 µM],.,?,.
COc1ccc(N2CCN(C(c3ccc(C)cc3)c3nnnn3C(C)(C)C)CC2)cc1 (centres undefined),.,50µM*,-19%,.,.,.
COc1cccc2cc(C(C)=O)c(=O)oc12,0%,-10%,35%,1,-1%[12.7 µM],6
CCN(CC)CCOC(=O)C(Cc1ccco1)Cc1cccc2ccccc12 (centres undefined),.,13µM*,?,-19,.,-22
CC1CN(c2ncnc3c2oc2ccccc23)CC(C)O1 (centres undefined),?,-24%,54%,0,50µM*,-1
O=C(CSC(=S)N1CCCC1)c1cc(Br)cc(Br)c1O,40µM*,?,?,-5,20µM*,9
Cc1ccc(CC(=O)NCc2nc(-c3cccc(C)c3)no2)cc1,2%,-9%,62%,.,12%[59 µM],.
CC(C)Oc1ccc(CCc2nnc(SC(C)C(=O)O)n2-c2ccccc2)cc1 (centres undefined),2%,56µM*,26%[57 µM],-5,.,3
CCN(CC)c1ccc(-n2c(C)c(C(C)=O)c(C(C)=O)c2C)cc1,.,89µM*,?,-19,?,-18
Cc1ccc(-c2nnn(CC(=O)N(Cc3cccs3)C(C(=O)NC(C)(C)C)c3ccc(C)o3)n2)o1 (centres undefined),-3%,-7%,20%,-1,?,-5
C=CCN1CCc2c(cc(O)c(O)c2Cl)C(c2ccccc2)C1 (centres undefined),?,?,20%,-3,7.1µM*!,-14
COc1ccc(N2CCN(C(=O)C(=O)c3c[nH]c4ccccc34)CC2)cc1,?,?,-9%[57 µM],-14,45µM*,.
CCn1c(CNC(=O)C23CC4CC(CC(C4)C2)C3)nnc1SCC(=O)Nc1ccc(C)cc1,-12%,-3%,23%,.,2%[59 µM],.
CC(C)CC(=O)N1CCN(Cc2ccc(Br)cc2)CC1,-32%,20µM*,?,13,32µM*,13
CCOC(=O)c1cc(-c2ccccc2)sc1NC(=O)c1ccc(OC)c(OC)c1,9%,?,?,2,3.5µM*,-22
C/C(CCN1CCc2nc(-c3ccccc3)c(-c3ccccc3)cc2C1)=N\O[C@H](C)c1cn([C@H](CO)Cc2ccccc2)nn1,-34%,.,.,.,50µM*,.

# Bioassay records from PubChem BioAssay.
